Assay results: PubChem BioAssay (Tox21)
Results filed as inconclusive are left out. Active and inactive are the calls of the source. Unless noted, the call rests on the fitted dose curve; in most records, active means well fitted curve in the direction sought with a large enough effect in the repeat runs; inconclusive means weak or mixed curves; inactive means no such curve, though single readings can be large; an effect the other way counts as inactive or inconclusive.

Tests used:
[1] = qHTS assay to identify small molecule antagonists of the peroxisome proliferator-activated receptor delta (PPARd) signaling pathway - cell viability counter screen (AID 743213); conditions: PPARd-bla HEK293H viability, CellTiter-Glo luminescence, 17 h; series mostly up to 62 µM; further: nearly all actives have a fitted effect of over 50% in size; further: potency means the concentration at half of the fitted maximal effect
Outline: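 HEK293H cells with the PPARd UAS-bla reporter, co-treated 17 h at 37 C with compounds and L165041 (300 nM final), were lysed with CellTiter-Glo. Luminescence indicated viable cell content.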

[2] = target: Peroxisome proliferator-activated receptor delta (Homo sapiens) (UniProt Q03181); experiment: qHTS assay to identify small molecule antagonists of the peroxisome proliferator-activated receptor delta (PPARd) signaling pathway (AID 743215; active means well fitted inhibition curve with a large enough effect in the signal ratio in the repeat runs, not every such curve was filed as active; the % refers to the signal ratio;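 further: cells stimulated with agonist L165041 at 300 nM final during compound exposure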); conditions: HEK293H PPARd-UAS-bla, beta-lactamase FRET ratio, antagonist, 17 h; series mostly up to 62 µM
Sequence of Peroxisome proliferator-activated receptor delta (Homo sapiens) (Q03181 whole entry, looked up): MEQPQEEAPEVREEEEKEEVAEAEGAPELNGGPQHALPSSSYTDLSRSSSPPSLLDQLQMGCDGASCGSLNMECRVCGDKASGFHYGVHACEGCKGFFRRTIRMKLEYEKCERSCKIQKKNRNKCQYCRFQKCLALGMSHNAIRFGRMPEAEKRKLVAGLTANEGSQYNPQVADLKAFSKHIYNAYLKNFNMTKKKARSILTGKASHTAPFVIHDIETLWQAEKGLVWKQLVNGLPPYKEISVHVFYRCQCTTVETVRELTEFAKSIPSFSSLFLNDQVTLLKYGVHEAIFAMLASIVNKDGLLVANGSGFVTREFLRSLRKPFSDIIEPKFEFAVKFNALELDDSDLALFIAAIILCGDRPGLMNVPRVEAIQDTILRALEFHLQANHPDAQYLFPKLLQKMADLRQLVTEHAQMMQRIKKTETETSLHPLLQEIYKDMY
Outline: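 PPARd-bla HEK293H cells (UAS-bla reporter) preincubated 5 h, then given compound plus 300 nM final L165041 agonist for 17 h at 37 C. Beta-lactamase activity read by LiveBLAzer B/G FRET substrate fluorescence after 2 h at room temperature.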

[3] = qHTS assay to identify small molecule agonists of the farnesoid-X-receptor (FXR) signaling pathway - cell viability counter screen (AID 743218); conditions: FXR-bla HEK293T viability, CellTiter-Glo luminescence, 16 h; series mostly up to 62.6 µM; further: nearly all actives have a fitted effect of over 45% in size; further: potency means the concentration at half of the fitted maximal effect
Outline: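 FXR-UAS-bla HEK 293T cells exposed to compounds for 16 h at 37C. Cytotoxicity read in the same wells by CellTiter-Glo luminescence after 30 min at room temperature, following the beta-lactamase FRET read.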

[4] = qHTS assay to identify small molecule antagonists of the farnesoid-X-receptor (FXR) signaling pathway - cell viability counter screen (AID 743221; active means well fitted cell-killing curve with a large enough effect in the repeat runs, not every such curve was filed as active; further: nearly all actives have a fitted effect of over 50% in size); conditions: FXR-bla HEK293T viability, CellTiter-Glo luminescence, 16 h; series mostly up to 62.6 µM
Outline: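 FXR-UAS-bla HEK 293T cells were treated with test compounds plus chenodeoxycholic acid (50 uM final) for 16 h at 37 C. Cell viability in the same wells was then read as CellTiter-Glo luminescence after 30 min at room temperature.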

[5] = qHTS assay to identify small molecule agonists of the vitamin D receptor (VDR) signaling pathway - cell viability counter screen (AID 743224); conditions: VDR-bla HEK293T viability, CellTiter-Glo luminescence, 16 h; series mostly up to 62.6 µM; further: nearly all actives have a fitted effect of over 50% in size
Outline: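 VDR-bla cells, 4 h after plating, exposed to compounds for 16 h at 37C; viability then read in the same wells as CellTiter-Glo luminescence after 30 min at room temperature, following the bla FRET read.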

[6] = qHTS assay to identify small molecule agonists of the NFkB signaling pathway (AID 1159509; active means well fitted curve in the direction sought with a large enough effect in the signal ratio in the repeat runs, not every such curve was filed as active; the % refers to the signal ratio); conditions: NFkB-bla ME-180 cells, beta-lactamase FRET ratio, 5 h; series mostly up to 61 µM
Outline: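 NFkB-bla ME-180 cells carry a beta-lactamase reporter under an NF-kB response element. They were plated overnight, then exposed to compounds for 5 h at 37 C. Read-out is LiveBLAzer FRET after 1.5 hr at room temperature (405 nm excitation; 460/530 nm emission).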

[7] = qHTS assay to identify small molecule agonists of the NFkB signaling pathway - cell viability counter screen (AID 1159515; calls by dose curve; further: nearly all actives have a fitted effect of over 55% in size); conditions: NFkB-bla ME-180 viability, CellTiter-Glo luminescence, 5 h; series mostly up to 61 µM
Outline: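 NFkB-bla ME-180 cells, 2,000/well, plated overnight at 37 C; compound added for 5 hr at 37 C. Viability read in the same wells as the bla reporter, by CellTiter-Glo luminescence after 30 min at room temperature.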

[8] = qHTS assay to identify small molecule agonists of the endoplasmic reticulum stress response signaling pathway (AID 1159516; active means well fitted activation curve with a large enough effect in the signal ratio in the repeat runs, not every such curve was filed as active; the % refers to the signal ratio); conditions: ESRE-bla HeLa, ER stress beta-lactamase reporter, 5 h; series mostly up to 61 µM
Outline: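 CellSensor ESRE-bla HeLa cells, 1,500 per well, plated overnight, then exposed to compounds for 5 hr at 37 C. Beta-lactamase reporter read with LiveBLAzer B/G FRET substrate after 2 hr at room temperature, 405 nm excitation, 460 and 530 nm emission.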

[9] = qHTS assay to identify small molecule agonists of the endoplasmic reticulum stress response signaling pathway - cell viability counter screen (AID 1159517; calls by dose curve;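 further: HeLa cells carrying an ER stress response element beta-lactamase reporter; nearly all actives have a fitted effect of over 50% in size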); conditions: ESRE-bla HeLa viability, CellTiter-Glo luminescence, 5 h; series mostly up to 61 µM
Outline: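 ESRE-bla HeLa cells, 1,500 per well, seeded overnight then treated with compounds for 5 hr at 37 C. After the beta-lactamase read, viability in the same wells is measured by CellTiter-Glo luminescence after 30 min at room temperature.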

[10] = qHTS assay to identify small molecule antagonists of the retinoid-related orphan receptor gamma (ROR-gamma) signaling pathway - cell viability counter screen (AID 1159520); conditions: Tet-on RORgamma CHO cells viability, ATP luminescence, 16 h; series mostly up to 92.4 µM; further: nearly all actives have a fitted effect of over 50% in size
Outline: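 Tet-on ROR gamma CHO cells were given compounds for 2 hr, then doxycycline hyclate at 1 uM final, and incubated 16 hr at 37 C. Viability was measured as ATP content by CellTiter-Glo luminescence.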

[11] = target: Nuclear receptor ROR-gamma (Homo sapiens) (UniProt P51449); experiment: qHTS assay to identify small molecule antagonists of the retinoid-related orphan receptor gamma (ROR-gamma) signaling pathway (AID 1159521); conditions: Tet-on RORgamma CHO cells, RORE-luciferase, 16 h; series mostly up to 92.4 µM
Outline: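 Tet-on RORγ CHO cells carrying a ROR response element–luciferase reporter were pretreated with compounds for 2 h, then induced with 1 uM (final) doxycycline hyclate for 16 h at 37 C. Antagonism was read as decreased ONE-Glo luminescence.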

[12] = qHTS assay to identify small molecule agonists of the AP-1 signaling pathway - cell viability counter screen (AID 1159525; calls by dose curve; further: nearly all actives have a fitted effect of over 55% in size); conditions: ME-180 AP-1-bla cells viability, ATP luminescence, 5 h; series mostly up to 76.8 µM
Outline: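 AP-1-bla ME-180 cells in Opti-MEM with 0.5% dialyzed FBS, compound exposure 5 h at 37 C in 15-point titration. Viability read in the same wells as ATP content by CellTiter-Glo luminescence, normalised to tetra-n-octylammonium bromide and DMSO controls.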

[13] = qHTS assay to identify small molecule agonists of the AP-1 signaling pathway (AID 1159526; calls by dose curve); conditions: ME-180 (cervical carcinoma) AP-1-bla reporter, beta-lactamase FRET ratio, 5 h; series mostly up to 76.8 µM
[14] = target: Vitamin D3 receptor (Homo sapiens) (UniProt P11473); experiment: qHTS assay to identify small molecule agonists of the vitamin D receptor (VDR) signaling pathway (AID 743222; calls by dose curve); conditions: HEK293T VDR-UAS-bla, beta-lactamase FRET ratio, 16 h; series mostly up to 63.5 µM
Sequence of Vitamin D3 receptor (Homo sapiens) (P11473 whole entry, looked up): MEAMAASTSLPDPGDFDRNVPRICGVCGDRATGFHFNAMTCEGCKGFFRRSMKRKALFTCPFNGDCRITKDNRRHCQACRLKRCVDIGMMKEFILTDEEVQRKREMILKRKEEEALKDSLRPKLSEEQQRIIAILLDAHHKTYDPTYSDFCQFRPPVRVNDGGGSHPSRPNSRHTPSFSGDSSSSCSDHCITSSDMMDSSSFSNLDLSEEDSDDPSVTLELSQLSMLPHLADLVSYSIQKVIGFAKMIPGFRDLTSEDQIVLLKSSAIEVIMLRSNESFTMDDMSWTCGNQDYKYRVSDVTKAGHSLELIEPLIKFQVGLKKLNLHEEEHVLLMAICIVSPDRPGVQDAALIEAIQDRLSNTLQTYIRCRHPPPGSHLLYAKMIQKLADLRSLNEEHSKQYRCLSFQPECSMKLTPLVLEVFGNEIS
Outline: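 VDR-bla cells plated 4 h at 37 C, then exposed to compounds for 16 h at 37 C. Beta-lactamase reporter activity measured by fluorescence after 2 h room-temperature loading with LiveBLAzer B/G FRET substrate.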

[15] = qHTS assay to identify small molecule antagonists of the vitamin D receptor (VDR) signaling pathway - cell viability counter screen (AID 743225); conditions: VDR-bla HEK293T viability, CellTiter-Glo luminescence, 16 h; series mostly up to 61 µM; further: nearly all actives have a fitted effect of over 50% in size
Outline: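 VDR-bla HEK 293T cells, 4 h pre-incubation at 37C, then compound plus 1-alpha,25-dihydroxyvitamin D3 (3 nM final) for 16 h. After the beta-lactamase FRET read, CellTiter-Glo was added to the same wells; luminescence after 30 min at room temperature.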

[16] = target: Bile acid receptor (Homo sapiens) (UniProt Q96RI1); experiment: qHTS assay to identify small molecule antagonists of the farnesoid-X-receptor (FXR) signaling pathway (AID 743217; active means well fitted inhibition curve with a large enough effect in the signal ratio in the repeat runs, not every such curve was filed as active; the % refers to the signal ratio); conditions: HEK293T FXR-UAS-bla, beta-lactamase ratio, CDCA-stimulated, 16 h; series mostly up to 62.6 µM
Sequence of Bile acid receptor (Homo sapiens) (Q96RI1 whole entry, looked up): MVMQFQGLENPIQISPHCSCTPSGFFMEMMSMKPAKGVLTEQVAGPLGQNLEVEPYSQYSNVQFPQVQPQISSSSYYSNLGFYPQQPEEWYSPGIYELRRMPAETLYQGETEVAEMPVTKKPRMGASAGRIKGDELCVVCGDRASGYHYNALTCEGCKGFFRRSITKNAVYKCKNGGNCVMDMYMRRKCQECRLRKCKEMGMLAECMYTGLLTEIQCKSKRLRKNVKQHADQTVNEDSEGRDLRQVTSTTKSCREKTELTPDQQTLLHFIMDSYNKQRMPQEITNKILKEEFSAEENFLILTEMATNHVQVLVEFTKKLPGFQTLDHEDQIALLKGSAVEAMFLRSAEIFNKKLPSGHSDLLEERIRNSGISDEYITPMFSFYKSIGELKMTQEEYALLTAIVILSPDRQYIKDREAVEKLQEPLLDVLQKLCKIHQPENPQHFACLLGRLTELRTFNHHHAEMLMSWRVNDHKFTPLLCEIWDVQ
Outline: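 FXR-UAS-bla HEK 293T cells (beta-lactamase reporter) given compound plus chenodeoxycholic acid (50 uM final), 16 h at 37C. LiveBLAzer B/G FRET substrate added for 2 h at room temperature; fluorescence read.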

[17] = target: Bile acid receptor (Homo sapiens) (UniProt Q96RI1); experiment: qHTS assay to identify small molecule agonists of the farnesoid-X-receptor (FXR) signaling pathway (AID 743220; active means well fitted activation curve with a large enough effect in the signal ratio in the repeat runs, not every such curve was filed as active; the % refers to the signal ratio); conditions: HEK293T FXR-UAS-bla, beta-lactamase FRET ratio, 16 h; series mostly up to 62.6 µM
Outline: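 Beta-lactamase reporter under UAS control in GeneBLAzer FXR HEK 293T cells (5000/well) measured with LiveBLAzer FRET substrate after 2 h at room temperature. Compound exposure lasted 16 h at 37C.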

[18] = target: Vitamin D3 receptor (Homo sapiens) (UniProt P11473); experiment: qHTS assay to identify small molecule antagonists of the vitamin D receptor (VDR) signaling pathway (AID 743223; active means well fitted inhibition curve with a large enough effect in the signal ratio in the repeat runs, not every such curve was filed as active; the % refers to the signal ratio); conditions: VDR-UAS-bla HEK293T, beta-lactamase FRET ratio, 16 h; series mostly up to 61 µM
Outline: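 VDR-bla cells were plated, incubated 4 h at 37C, then given compound and 1alpha,25-dihydroxyvitamin D3 (3 nM final). After 16 h at 37C, LiveBLAzer B/G FRET substrate was added for 2 h at room temperature and fluorescence read.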

[19] = target: Retinoic acid receptor RXR-alpha (Homo sapiens) (UniProt P19793); experiment: qHTS assay to identify small molecule agonists of the RXR signaling pathway (AID 1159527; calls by dose curve; further: nearly all actives have a fitted effect of over 35% in size); conditions: HEK293T RXRa-UAS-bla, beta-lactamase ratio, 16 h; series mostly up to 35.3 µM
Sequence of Retinoic acid receptor RXR-alpha (Homo sapiens) (P19793 whole entry, looked up): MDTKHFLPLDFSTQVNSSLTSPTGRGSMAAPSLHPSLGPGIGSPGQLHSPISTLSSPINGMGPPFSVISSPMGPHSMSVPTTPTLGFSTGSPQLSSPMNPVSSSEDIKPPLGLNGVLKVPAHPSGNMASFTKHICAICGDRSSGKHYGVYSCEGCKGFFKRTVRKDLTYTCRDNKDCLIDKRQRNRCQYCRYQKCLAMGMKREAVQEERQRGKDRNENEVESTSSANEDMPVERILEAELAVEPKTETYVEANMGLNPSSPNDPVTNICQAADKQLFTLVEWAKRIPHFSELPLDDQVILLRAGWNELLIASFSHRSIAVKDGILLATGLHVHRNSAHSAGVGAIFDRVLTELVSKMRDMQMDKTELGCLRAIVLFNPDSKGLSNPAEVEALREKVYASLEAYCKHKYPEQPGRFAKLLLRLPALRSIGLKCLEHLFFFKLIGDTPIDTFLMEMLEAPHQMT
Outline: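 GeneBLAzer RXR-alpha-UAS-bla HEK 293T cells in medium with 2% charcoal-stripped FBS, pre-incubated 5 hr at 37 C, then exposed to compounds 16 hr. Beta-lactamase reporter read by FRET substrate, 2 hr room temperature, 460/530 nm emission.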

[20] = qHTS assay to identify small molecule agonists of the RXR signaling pathway - cell viability counter screen (AID 1159529); conditions: RXR-alpha-bla HEK293T viability, CellTiter-Glo, 16 h; series mostly up to 76.8 µM; further: nearly all actives have a fitted effect of over 50% in size
Outline: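 RXR-alpha-UAS-bla HEK 293T cells in medium with 2% charcoal-stripped FBS were preincubated 5 hr, then exposed to compounds for 16 hr at 37 C. Viability was read as CellTiter-Glo luminescence after 30 min at room temperature.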

Measured: Potency

CC(CN=Cc1ccccc1O)N=Cc1ccccc1O (configuration not stated)
not listed: [14] | [15] | [16] | [17] | [18] | [19] | [20]
inactive: all other assays above

C=C[Si]1(C)O[Si](C)(C=C)O[Si](C)(C=C)O[Si](C)(C=C)O1 (configuration not stated)
not listed: [1] | [2] | [5] | [16] | [17] | [18] | [19] | [20]
inactive: all other assays above

CC(C)(Cc1c[nH]c2ccccc12)NCC(O)COc1ccccc1C#N (configuration not stated)
inactive: [2] | [16] | [17] | [6] | [7] | [8] | [9] | [10] | [11] | [12] | [13]

O=C(Cl)c1ccc(F)c(Cl)c1
not listed: [5] | [14] | [16] | [17] | [19] | [20]
inactive: all other assays above

COc1ccc(CN(CCN(C)C)c2ncccn2)cc1
not listed: [13] | [15]
inactive: all other assays above

CCCc1ccc(OC)cc1
not listed: [1] | [4] | [14] | [16] | [17] | [18] | [19] | [20]
inactive: all other assays above

CCC(C(=O)O)c1ccc(N2Cc3ccccc3C2=O)cc1 (configuration not stated)
not listed: [14] | [16] | [17] | [18] | [19] | [20]
inactive: all other assays above

O=C1c2ccccc2C(=O)C1c1ccc2ccccc2n1
not listed: [2] | [14] | [16] | [17] | [19] | [20]
inactive: all other assays above

Cc1nc2sccn2c(=O)c1CCN1CCC(=C(c2ccc(F)cc2)c2ccc(F)cc2)CC1
active: [3] 26.6 µM
inactive: [4] | [5] | [6] | [7] | [8] | [9] | [10] | [11] | [12] | [13]

CC(C)CC(C)(C)C
not listed: [5] | [15] | [16] | [17] | [19] | [20]
inactive: all other assays above

CCCCCCOC(=O)c1ccccc1
active: [3] 30.9 µM
inactive: [1] | [16] | [6] | [7] | [8] | [9] | [10] | [11] | [12] | [13]

CCCCOC(=O)CC#N
active: [1] 57.6 µM
not listed: [2] | [16] | [17] | [18] | [19] | [20]
inactive: all other assays above

CC(C)CCCCCCCOC(=O)c1ccc(C(=O)OCCCCCCCC(C)C)c(C(=O)OCCCCCCCC(C)C)c1
not listed: [16] | [17] | [18] | [19] | [20]
inactive: all other assays above

CCOC(C)OCC
not listed: [2] | [14] | [16] | [17] | [19] | [20]
inactive: all other assays above

C[C@@H](O)[C@H]1C(=O)N2C(C(=O)O)=C(S[C@@H]3CN[C@H](CNS(N)(=O)=O)C3)[C@H](C)[C@H]12
not listed: [3] | [5] | [14] | [15] | [18] | [19] | [20]
inactive: all other assays above

Cc1c(Nc2ncccc2C(=O)O)cccc1C(F)(F)F
inactive: [5] | [15] | [6] | [7] | [8] | [9] | [10] | [11] | [12] | [13]

CCCCCC1CCC(=O)O1 (configuration not stated)
not listed: [2] | [14] | [15] | [19] | [20]
inactive: all other assays above

[O-][n+]1ccc(Cl)cc1
not listed: [18] | [19] | [20]
inactive: all other assays above
